Only some compounds are listed: those with a hit (about 2.9% of all), similar ones and a draw of the others.
Cardio protect: myocardial damage modulation in H9c2 cells. H9c2 cardiomyocytes, H2O2 injury protection, ATPLite, 2 h. AID 588492. 360,000 compounds, 0.63% hits. protection from H2O2 cell death, % at 20 µM;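 active = compounds giving at least 50% protection of heart cells from peroxide-induced death in the single-dose screen, raw or plate-pattern-corrected value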
Rtt109 Vps75: blocks Candida albicans Rtt109/Vps75 acetyltransferase activity; Q5AAJ8; inhibition, % at 34.9 µM; purified Rtt109/Vps75, ThioGlo CoA-SH fluorescence, 4 h; 330,000 compounds, 0.16% hits; AID 540336;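 active = inhibition of at least 50% in every replicate; inconclusive = best replicate reaches 50% inhibition but some replicates fall short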
Target sequence (Q5AAJ8 whole entry, looked up): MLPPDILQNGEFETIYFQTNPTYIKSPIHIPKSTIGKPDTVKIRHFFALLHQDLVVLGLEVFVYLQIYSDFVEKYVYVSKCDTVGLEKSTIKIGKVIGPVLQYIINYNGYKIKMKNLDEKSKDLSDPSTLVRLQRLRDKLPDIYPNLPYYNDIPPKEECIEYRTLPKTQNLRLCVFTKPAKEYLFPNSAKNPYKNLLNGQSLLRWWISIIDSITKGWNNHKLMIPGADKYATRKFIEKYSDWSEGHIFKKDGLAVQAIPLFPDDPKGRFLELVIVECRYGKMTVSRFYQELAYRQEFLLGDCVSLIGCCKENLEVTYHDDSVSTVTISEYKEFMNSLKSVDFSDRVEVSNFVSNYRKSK
ABHD5-PLIN5 inh: inhibitors of human ABHD5-perilipin-5 interaction | Split G. princeps luciferase complementation, luminescence, 4 h | inhibition, % at 4 µM | 360,000 compounds, 0.78% hits;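 active = inhibition above the mean inhibition across every tested compound plus 3 SD, cut at about 22% in these data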
DAGLB inhibitor: blocks human DAGLB lipase activity | 340,000 compounds, 0.059% hits | inhibition, % at 5.17 µM | HEK293T DAGLB membrane lysate, EnzChek fluorogenic substrate; in the data active = inhibition above about 34%
Myeloid diff MLP: promotes myeloid progenitor differentiation | ER-HoxA9 myeloid progenitors, lysozyme-GFP differentiation, flow cytometry | calls only at 10 µM | 360,000 compounds, 1% hits;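 active = normalized GFP-positive differentiation at or above the plate's own cutoff, the solvent-only control mean plus 3 SD; inconclusive = no clear call, values can overlap the other calls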;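 note: cells exposed to compound for four days before flow analysis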
HGIII-sPLA2 inh: Inhibits HGIII-sPLA2 liposome hydrolysis, primary screen; Q9NZ20; QFRET BODIPY PC-A2 liposome hydrolysis, fluorescence; inhibition, % at 12.2 µM; 370,000 compounds, 0.56% hits;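 active = inhibition above mean plus 3 SD of compounds lying within the high and low control bounds, cut at about 19% in these data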
Of the large screens only hits and unclear results are named; the others gave an inactive call.

O=c1c2ccccc2sn1-c1ccccc1	ABHD5-PLIN5 inh 111.1
Cc1ccccc1NC(=O)CN1C(=O)NC2(CCc3ccccc32)C1=O (centres undefined)	none
CCN(CC)CCN(C(=O)C1=COCCO1)c1nc2ccc(C)cc2s1	Myeloid diff MLP active
O=C(CCn1nc(-c2ccccc2)c2ccccc2c1=O)N1CCN(c2ccccc2)CC1	Cardio protect 52.9
O=S(=O)(NN1CCOCC1)c1ccc(Br)cc1	Rtt109 Vps75 53 (no result: Myeloid diff MLP)
Cc1cc(/C=C2\SC(=S)N(Cc3ccco3)C2=O)c(C)n1-c1ccccc1	Myeloid diff MLP active
CN1/C(=C/C=C(C#N)C#N)C=Cc2ccccc21	Myeloid diff MLP active
CC1CCC(NC(=O)CN2C(=O)c3ccccc3S2(=O)=O)CC1 (centres undefined)	none
COc1ccc2c(c1)CC/C(=C/c1ccncc1)C2=O	Myeloid diff MLP active (no result: HGIII-sPLA2 inh)
C/C(=N/NC(=O)c1cc2ccccc2cc1O)C1C(=O)c2ccccc2C1=O	HGIII-sPLA2 inh 28.6
COc1ccccc1NC(=O)CSc1ccc2nnc(-c3ccncc3)n2n1	none
Cc1ccnc(Nc2nc(-c3ccc(O)cc3)cs2)c1	none
COc1ccc(C(=O)NN=C2CCCC2)cc1	Myeloid diff MLP active
Cc1ccc(S(=O)(=O)C(C#N)c2nc3ccccc3nc2N2CCCC2)cc1 (centres undefined)	Myeloid diff MLP active
CC(C(=O)c1ccc(Br)cc1)[n+]1cccc2ccccc21 (centres undefined)	Myeloid diff MLP active
Cn1c(=O)n(CCc2ccccc2)c(=O)c2c1nc1n2CCCN1Cc1ccccc1	Cardio protect 116
CC(C)Nc1nnc(SC(C)C(=O)Nc2ccc(Cl)cn2)s1 (centres undefined)	none
COc1ccc(-c2cc(C(F)(F)F)n3nc(C(=O)N4CCCC4)cc3n2)cc1	none
CCOC(=O)C(C)Sc1ncc(-c2ccc(Cl)cc2)cn1 (centres undefined)	none
COc1ccc(N2CCN(C(=O)CNC(=O)Cc3ccccc3)CC2)cc1	Rtt109 Vps75 53
Cc1c(Cl)c([N+](=O)[O-])nn1CC(=O)NCc1cccnc1	none
CCn1c(NC(=O)c2ccccc2)nc2ccccc21	none (no result: DAGLB inhibitor)
CCCCOC(=O)c1cc(-c2ccc(/C=N/n3cnnc3)o2)ccc1Cl	none
COc1ccc(/C=N/NC(=O)c2ccccc2Cl)cc1CSc1nc2ccccc2s1	none (no result: Myeloid diff MLP)
COc1ccc(Br)cc1/C=N/n1c(C)nc2ccccc2c1=O	none
COc1ccc(OC)c(Nc2nc(N)c([N+](=O)[O-])c(N3CCOCC3)n2)c1	Cardio protect 52
COc1ccc(-c2cc3nc(C)cc(N4CCN(C(=O)c5ccoc5)CC4)n3n2)cc1	Cardio protect 54 (no result: Rtt109 Vps75)
c1ccc(-c2ccc(OCCCn3cncn3)cc2)cc1	none
O=C(O)Cn1cc2c(n1)CCCC2	none
COC(=O)C1=C(C)N(Cc2ccccc2)C(=NCCc2cccnc2)N[C@H]1c1ccccc1	none (no result: HGIII-sPLA2 inh)
COc1ccccc1OCC(=O)Nc1cccc(-c2nnc(-c3ccco3)o2)c1	Cardio protect 64.3
O=C(Nc1ccc2ccccc2c1)c1cnccn1	none
Cc1ccc(N=C(N)N=C(N)N)cc1	Myeloid diff MLP active
Cc1noc(/C=C/c2ccco2)c1S(=O)(=O)N1CCC(C(=O)NC(C)c2ccccc2)CC1 (centres undefined)	Myeloid diff MLP active
COc1ccc2c(c1)CC/C(=C\c1ccc(C)o1)C2=O	none (no result: Myeloid diff MLP)
Cc1cccc(-c2sc(Nc3ccccc3)n[n+]2-c2ccc(F)cc2)c1	none
CCOc1ccc(NC(=O)c2cc3c(=O)n(C)c4ccccc4c3n2C)cc1	Cardio protect 66.4
O=C(CN1C(=O)C2C3C=CC(C3)C2C1=O)OCC(=O)c1ccccc1 (centres undefined)	none (no result: Rtt109 Vps75)
COc1ccc(CCn2c(NN)nc3c2c(=O)[nH]c(=O)n3C)cc1	none
Cc1ccc[n+](C(C)C(=O)c2ccc(Cl)cc2)c1 (centres undefined)	Myeloid diff MLP active
Cc1ccc(C(=O)NCC(=O)OCCOc2ccccc2Cl)cc1	Rtt109 Vps75 56
CCOc1cc(/C=C/c2ccc3cccc([N+](=O)[O-])c3n2)ccc1OCC(=O)N(C)C	Cardio protect 57
Cc1ccc2nc(-c3ccccc3)c(Cc3cccc(F)c3)n2c1	none (no result: Cardio protect, Rtt109 Vps75, DAGLB inhibitor)
COc1cc(/C=N/Nc2ccccn2)ccc1OCC(C)C	none
COc1cc(C(=O)NCC(=O)OCC(=O)c2cccc3ccccc23)cc(OC)c1OC	none
Cc1oc(-c2ccc3c(c2)OCCO3)cc1C(=O)O	none
NC(N)=NC(N)=Nc1ccc(O)cc1	none
Cc1noc(/C=C/N(C)C)c1S(=O)(=O)N1CCCC(C(=O)Nc2ccccc2F)C1 (centres undefined)	Myeloid diff MLP active
COc1ccc(S(=O)(=O)N2CCN(c3ncccn3)CC2)cc1	none
C#CCOCCOCCOCCNc1nc(N2CCN(C(=O)[C@H]([C@@H](C)CC)n3cc(CCC(=O)O)nn3)CC2)nc(N2CCN(C(=O)[C@H](CCCCN)n3cc(CCCC)nn3)CC2)n1	none
Cc1ccc(C#N)c(SCc2nnc(-c3ccc(Cl)cc3)o2)n1	Rtt109 Vps75 58
COc1ccc(CNC(=O)COC(=O)c2cc3ccccc3cc2O)cc1OC	none
Cc1cc(C)cc(Cn2c3ccc(NC(=O)NCc4ccc(F)cc4)cc3c(=O)n2C)c1	none (no result: Rtt109 Vps75, DAGLB inhibitor)
CCN(CC)c1ccc(/C=C/C(=O)c2cccnc2)cc1	none
COc1ccc([C@H]2/C=C\CN(C(=O)c3ccccc3)[C@@H](C)C(=O)N2Cc2ccc(F)cc2)cc1	none
CNc1nnc(-c2cc3cc(Cl)ccc3oc2=O)s1	none
CCOc1ccc(S(=O)(=O)NCCCN2CCOCC2)cc1	none
CC(=O)OCC1=C(C(=O)O)N2C(=O)[C@@H](NC(=O)Cc3ccccc3)[C@H]2SC1	none
O=C(c1ccccc1)N1CCN(C(=O)c2nn3c(C(F)(F)F)cc(-c4ccco4)nc3c2Br)CC1	ABHD5-PLIN5 inh 22.3
CN(CCOc1ccccc1)CCOc1ccccc1	none
COc1ccc(C(=O)CC(Nc2ccc([N+](=O)[O-])cc2)c2ccc(Cl)cc2)cc1 (centres undefined)	Myeloid diff MLP active
COc1cc(/C=N/NC(=O)c2ccncc2)ccc1OC(=O)c1ccccc1Cl	Cardio protect 74.0
CCC(C)NC(=O)C1CCN(S(=O)(=O)c2cc([N+](=O)[O-])ccc2Cl)CC1 (centres undefined)	Rtt109 Vps75 54.1
O=C(Nc1nnc(-c2ccccc2Cl)s1)C1CCN(S(=O)(=O)c2ccc(Cl)cc2)CC1	none
